# Activity calls are given as the source filed them.
# Legend:
# [1] = optical density shifts of acrAB sulA E. coli – strain DRC41, OD650, 48 h, E. coli filamentation inducer project, primary screen (AID 1152); details: higher = more signal, called active from +8 up or from −8 down;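 note: E. coli MC1000 strain DRC41 lacking acrAB efflux pump and sulA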
# [2] = probe aLefty1 binding on compound microarray – biochemical, small-molecule microarray, 635/667 nm fluorescence, primary screen (AID 1153); details: higher = more signal;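 note: score merges spot fluorescence with signal-to-noise ratio from the scanned slide images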
# [3] = plasmodial surface anion channel blockers, osmotic lysis – cell-based, P. falciparum Indochina, OD700, 1 h, primary screen (AID 1154); details: P. falciparum Indochina infected RBC osmotic lysis, higher = more signal, called active from +8 up or from −8 down
# [4] = plasmodial surface anion channel blockers, osmotic lysis – cell-based, P. falciparum Indochina, OD700, 2 h, primary screen (AID 1155);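 note: lysis reports solute entry through the parasite surface anion channel PSAC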; details: P. falciparum Indochina infected erythrocytes, higher = more signal, called active from +8 up or from −8 down
# [5] = changes in parasitized red cell lysis, either direction – P. falciparum Indochina, OD700, 3 h, PSAC antagonist project, primary screen (AID 1156); details: P. falciparum-infected erythrocytes, osmotic lysis, higher = more signal, called active from +8 up or from −8 down
# [6] = plasmodial surface anion channel blockers, osmotic lysis – cell-based, P. falciparum Indochina, OD700, 18 h, primary screen (AID 1157); details: P. falciparum Indochina infected erythrocytes, osmotic lysis OD700, 18 h; higher = more signal, called active from +8 up or from −8 down
# [7] = S6 kinase pathway phospho-S6 level changes – cell-based, A549, cytoblot, luminescence, serum-stimulated, primary screen (AID 1158); details: 5 h, higher = more signal;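 note: serum-stimulated A549 lung adenocarcinoma cells; signal is phosphorylated S6 detected by cytoblot immunostaining with HRP secondary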
# [8] = target: NADPH oxidase 2 (Homo sapiens) (UniProt P04839); test: compounds shifting NOX2 Amplex Red fluorescence – cell-based, HEK293-NOX2, PMA-stimulated, NOX inhibitor project, primary screen (AID 1159); details: 45 min, higher = more signal, called active from +8 up or from −8 down; note: test concentration not given here
# Sequence of NADPH oxidase 2 (Homo sapiens) (P04839 whole entry, looked up): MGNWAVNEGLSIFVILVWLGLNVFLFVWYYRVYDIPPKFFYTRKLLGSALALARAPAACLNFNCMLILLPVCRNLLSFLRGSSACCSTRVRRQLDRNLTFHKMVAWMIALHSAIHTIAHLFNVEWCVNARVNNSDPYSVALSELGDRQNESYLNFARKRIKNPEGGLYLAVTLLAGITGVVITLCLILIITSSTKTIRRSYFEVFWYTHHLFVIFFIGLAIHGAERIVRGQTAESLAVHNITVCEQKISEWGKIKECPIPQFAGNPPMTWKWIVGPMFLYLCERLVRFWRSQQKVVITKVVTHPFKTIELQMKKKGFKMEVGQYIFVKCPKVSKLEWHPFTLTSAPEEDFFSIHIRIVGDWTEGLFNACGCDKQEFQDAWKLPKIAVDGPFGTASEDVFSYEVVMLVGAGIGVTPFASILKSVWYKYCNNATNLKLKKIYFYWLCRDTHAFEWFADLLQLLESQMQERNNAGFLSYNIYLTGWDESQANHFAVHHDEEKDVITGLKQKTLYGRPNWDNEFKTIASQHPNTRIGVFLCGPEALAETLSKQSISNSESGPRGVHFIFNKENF
# [9] = target: NADPH oxidase 4 (Homo sapiens) (UniProt Q9NPH5); test: compounds shifting NOX4 Amplex Red fluorescence – cell-based, HEK293-NOX4, tetracycline-induced, NOX inhibitor project, primary screen (AID 1160); details: HEK293-NOX4, Amplex Red H2O2 fluorescence, 45 min; higher = more signal, called active from +8 up or from −8 down
# Sequence of NADPH oxidase 4 (Homo sapiens) (Q9NPH5 whole entry, looked up): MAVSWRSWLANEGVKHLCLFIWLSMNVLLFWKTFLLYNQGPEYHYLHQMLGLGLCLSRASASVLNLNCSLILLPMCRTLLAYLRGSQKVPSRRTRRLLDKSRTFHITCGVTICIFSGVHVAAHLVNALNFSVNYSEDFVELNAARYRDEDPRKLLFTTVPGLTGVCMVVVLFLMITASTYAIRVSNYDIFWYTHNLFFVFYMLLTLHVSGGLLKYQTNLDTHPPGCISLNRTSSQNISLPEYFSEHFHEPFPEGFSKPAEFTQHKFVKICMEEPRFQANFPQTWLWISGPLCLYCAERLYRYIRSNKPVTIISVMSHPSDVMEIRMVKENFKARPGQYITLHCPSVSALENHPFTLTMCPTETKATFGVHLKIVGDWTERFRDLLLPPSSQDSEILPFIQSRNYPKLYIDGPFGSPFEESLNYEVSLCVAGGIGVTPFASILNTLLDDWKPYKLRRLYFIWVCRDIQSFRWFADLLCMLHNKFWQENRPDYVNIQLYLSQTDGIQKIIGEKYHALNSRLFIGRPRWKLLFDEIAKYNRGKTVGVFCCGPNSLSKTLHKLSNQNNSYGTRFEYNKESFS
# [10] = target: NADPH oxidase 5 (Homo sapiens) (UniProt Q96PH1); test: compounds shifting NOX5 Amplex Red fluorescence – cell-based, HEK293-NOX5, NOX inhibitor project, primary screen (AID 1161); details: HEK293-NOX5, ionomycin, 45 min, higher = more signal
# Sequence of NADPH oxidase 5 (Homo sapiens) (Q96PH1 whole entry, looked up): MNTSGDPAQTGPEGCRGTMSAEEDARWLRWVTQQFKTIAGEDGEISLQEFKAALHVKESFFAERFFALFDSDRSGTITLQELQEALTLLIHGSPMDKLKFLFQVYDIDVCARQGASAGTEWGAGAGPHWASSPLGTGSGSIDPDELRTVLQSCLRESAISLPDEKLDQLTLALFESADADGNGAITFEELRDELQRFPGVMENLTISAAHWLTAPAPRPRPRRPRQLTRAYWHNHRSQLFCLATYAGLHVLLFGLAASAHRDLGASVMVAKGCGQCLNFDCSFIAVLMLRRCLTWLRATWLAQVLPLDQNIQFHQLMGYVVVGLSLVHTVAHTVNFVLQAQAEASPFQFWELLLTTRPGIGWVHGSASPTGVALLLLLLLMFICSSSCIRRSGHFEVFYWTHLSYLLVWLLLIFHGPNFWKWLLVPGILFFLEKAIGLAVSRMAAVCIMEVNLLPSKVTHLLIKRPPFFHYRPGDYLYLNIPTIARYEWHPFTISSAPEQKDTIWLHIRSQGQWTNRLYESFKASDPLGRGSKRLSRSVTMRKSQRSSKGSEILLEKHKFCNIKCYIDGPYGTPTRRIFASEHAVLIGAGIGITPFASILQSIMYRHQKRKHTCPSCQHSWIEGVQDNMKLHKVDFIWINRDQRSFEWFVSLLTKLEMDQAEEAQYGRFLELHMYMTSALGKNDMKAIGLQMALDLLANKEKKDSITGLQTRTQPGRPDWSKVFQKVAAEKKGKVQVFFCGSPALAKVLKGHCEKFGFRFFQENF
# [11] = compound effects on lung adenocarcinoma cell viability – A549, calcein-AM fluorescence, 48 h, basal, profiling panel (AID 1162); details: higher = more signal; note: test concentration not given here
# [12] = compound effects on differentiated 3T3-L1 adipocyte viability – cell-based, 3T3-L1 adipocytes, calcein-AM fluorescence, 48 h, basal, profiling panel (AID 1163); details: 3T3-L1 adipocytes viability, higher = more signal; note: test concentration not given here
# [13] = compound effects on hepatocellular carcinoma cell viability – HepG2, calcein-AM fluorescence, 48 h, basal, profiling panel (AID 1164); details: higher = more signal; note: test concentration not given here
# [14] = compound effects on multiple myeloma cell viability – MM1S, calcein-AM fluorescence, 48 h, basal, profiling panel (AID 1165); details: higher = more signal;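 note: viability of MM1S multiple myeloma cells under basal unstimulated conditions; test concentration not given here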
# [15] = calcein-AM signal in unstimulated myeloma cells – cell-based, calcein-AM fluorescence, 48 h, PK04 Diversity Set, profiling panel (AID 1166); details: RPMI8226 myeloma viability, higher = more signal;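 note: cells grown under basal conditions without added stimulus; test concentration not given here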
# [16] = JC-1 mitochondrial signal, unstimulated HepG2 cells – cell-based, JC-1 fluorescence, 24 h, 100 nL compound, profiling panel (AID 1167); details: HepG2 mitochondrial potential, higher = more signal; note: test concentration not given here
# [17] = JC-1 mitochondrial signal, unstimulated adipocytes – cell-based, JC-1 fluorescence, 3T3-L1 adipocytes, 24 h, 100 nL compound, profiling panel (AID 1168); details: JC-1 mitochondrial fluorescence, higher = more signal, called active from +8 up or from −8 down; note: test concentration not given here
# [18] = JC-1 mitochondrial signal, unstimulated myeloma cells – cell-based, JC-1 fluorescence, RPMI8226, 24 h, 100 nL compound, profiling panel (AID 1169); details: JC-1 mitochondrial potential fluorescence, higher = more signal; note: test concentration not given here
# [19] = JC-1 mitochondrial signal, unstimulated MM1S myeloma – cell-based, JC-1 fluorescence, 24 h, 100 nL compound, profiling panel (AID 1170); details: MM1S mitochondrial potential, higher = more signal; note: test concentration not given here
# [20] = resazurin metabolic signal in A549 cells – cell-based, resazurin fluorescence, 24 h, PK04 Diversity Set, profiling panel (AID 1171); details: A549 viability, higher = more signal, called active from +8 up or from −8 down; note: test concentration not given here
SMILES,z-score [1],composite z-score [2],z-score [3],z-score [4],z-score [5],z-score [6],z-score [7],z-score [8],z-score [9],z-score [10],z-score [11],z-score [12],z-score [13],z-score [14],z-score [15],z-score [16],z-score [17],z-score [18],z-score [19],z-score [20]
O=C1O[C@@H](c2ccccc2)[C@@H](c2ccccc2)N2[C@@H](c3ccc(OCCO)cc3)[C@]3(C(=O)Nc4ccc(C#CCCO)cc43)[C@@H](C(=O)N3CCCCCCC3)[C@H]12,0.974 (inactive),2.79,4.33 (inactive),1.27 (inactive),0.526 (inactive),0.737 (inactive),-0.178,1.6 (inactive),0.824 (inactive),1.08,0.819,1.02,0.874,0.206,0.269,0.523,-0.564 (inactive),-0.974,-0.399,0.932 (inactive)
CO[C@H]1O[C@H](CO)[C@@H](OC(=O)Nc2ccc(C#N)cc2)[C@H](OC(=O)c2cc3ccccc3[nH]2)[C@H]1OC(=O)c1cc2ccccc2[nH]1,2.89 (inactive),0.254,3.44 (inactive),0.178 (inactive),1.71 (inactive),-0.418 (inactive),2.06,-3.9 (inactive),-0.214 (inactive),-4.49,2.71,0.221,0.837,-2.28,-0.909,-1.55,0.53 (inactive),-0.405,-0.384,-1.49 (inactive)
O=C1[C@H]2[C@H]3[C@H](O)[C@H](O)CC(=NO[C@@H]4O[C@H](CO)[C@@H](O)[C@H](O)[C@H]4O)[C@H]3CC[C@H]2C(=O)N1Cc1ccccc1,-0.906 (inactive),0.0068,5.53 (inactive),0.117 (inactive),-0.19 (inactive),-0.801 (inactive),0.705,-2.63 (inactive),0.587 (inactive),0.353,-0.0916,-0.0474,-0.571,0.713,-0.716,0.616,-0.0221 (inactive),0.42,-0.755,0.623 (inactive)
NCCCCCNC(=O)[C@@H]1C[C@@H]2C(=O)N3CCC[C@H]3C(=O)N2[C@@H]1c1cccc(OCCO)c1,-0.221 (inactive),1.55,3.25 (inactive),0.506 (inactive),0.744 (inactive),0.0814 (inactive),0.0413,2.41 (inactive),1.19 (inactive),0.961,-0.323,0.571,-0.168,0.0689,0.0959,-1.5,-0.812 (inactive),0.167,0.543,0.142 (inactive)
CCCCc1nc2c(c3c1C[C@H](C)OC3)CN(CCC(C)C)CC2,-0.192 (inactive),-0.106,1.35 (inactive),0.977 (inactive),0.816 (inactive),0.589 (inactive),0.171,0.35 (inactive),0.315 (inactive),0.776,1.25,-0.11,0.597,0.411,-1.35,2.01,-0.836 (inactive),-0.0883,0.301,0.6 (inactive)
CO[C@H]1COC(=O)[C@@H]2CCCN2C(=O)CC=C[C@@H](C)[C@H](OC)COC(=O)CC=C[C@@H]1C,0.604 (inactive),-0.0974,-0.0558 (inactive),-1.3 (inactive),-0.464 (inactive),-1.7 (inactive),2.35,-0.331 (inactive),0.631 (inactive),0.557,0.346,1.04,1.01,0.292,0.84,1.23,0.252 (inactive),-1.13,1.16,0.287 (inactive)
O=C1C2=CC[C@H]3C(=O)N(Cc4ccc5c(c4)OCO5)C(=O)[C@H]3[C@H]2[C@H](O)[C@@H]2O[C@H]12,0.0561 (inactive),-0.0464,-1 (inactive),-0.507 (inactive),-0.906 (inactive),0.0094 (inactive),0.116,-0.382 (inactive),-0.111 (inactive),0.104,-0.227,0.447,0.162,0.351,-0.196,-0.275,0.00654 (inactive),-0.223,-0.398,-0.763 (inactive)
C#CCCCON=C1C[C@@H](O)[C@@H](O)[C@@H]2[C@@H]3C(=O)N(Cc4ccccc4)C(=O)[C@@H]3CC[C@H]12,0.362 (inactive),-0.111,1.38 (inactive),-0.506 (inactive),0.659 (inactive),-1.29 (inactive),0.69,0.162 (inactive),0.196 (inactive),-0.36,0.416,0.798,-0.969,0.772,0.477,0.843,0.381 (inactive),0.379,-0.901,0.97 (inactive)
CCOC(=O)NN=C1C[C@@H](O)[C@@H](O)[C@@H]2[C@@H]3C(=O)N(C4CCCCC4)C(=O)[C@@H]3CC[C@@H]12,-0.0671 (inactive),-0.147,1.61 (inactive),0.0554 (inactive),-1.02 (inactive),-0.039 (inactive),0.492,-0.000129 (inactive),0.328 (inactive),-0.121,-0.117,-0.091,-0.281,0.0416,-0.771,-0.426,-0.61 (inactive),-0.0516,0.134,-0.361 (inactive)

# From PubChem BioAssay
